This is a sample that favours compounds with a hit; in the whole collection about 4.1% have one here.
ALR H2O2 inh: human ALR oxidase inhibition via reduced H2O2. P55789. inhibition, % (test concentration not listed). purified ALR, DTT oxidation, H2O2 HRP-luminol luminescence. actives 3.8% (n = 290,000);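 active = mean replicate inhibition above about 79%, with every replicate also reaching it, limit read from the data; inconclusive = only one of the two criteria met; inactive = mean below limit and not every replicate reaching it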
Target sequence (P55789 whole entry, looked up): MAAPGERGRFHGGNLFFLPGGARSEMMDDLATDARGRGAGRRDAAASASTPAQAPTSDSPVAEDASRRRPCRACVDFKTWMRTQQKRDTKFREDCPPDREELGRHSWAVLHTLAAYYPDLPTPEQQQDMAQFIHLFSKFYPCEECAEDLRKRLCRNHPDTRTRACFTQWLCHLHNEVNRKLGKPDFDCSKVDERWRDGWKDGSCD
PolyA inh: blocks polyadenylation in yeast reporter cells. S. cerevisiae SKY197-pL101 polyadenylation reporter, beta-gal luminescence; efflux-impaired pdr1/pdr3 knockout yeast; score 100 = 6 SD above DMSO. activity score, % at 12 µM. actives 0.02% (n = 300,000). AID 1875;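 active = lowest replicate activity score at least 50, where 100 means six control SD above control mean; inconclusive = lowest score under 50 but half or more replicates reach 50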;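 note: yeast exposed to compound for 9 h at 30 °C; higher score means more reporter readthrough which indicates perturbed polyadenylation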
IDE inh: inhibitors of human insulin-degrading enzyme in cells. P14735. HEK cells, FAbetaB cleavage, fluorescence polarization. inhibition, % at 5.59 µM. actives 0.41% (n = 320,000);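 active = percent inhibition above the average of all tested compounds plus 3 SD, set per screening campaign, cut at about 16% in these data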;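 note: IDE supplied by intact live HEK cells; FP after avidin binding of uncleaved biotin substrate so inhibition keeps polarization high; 0% = DMSO wells and 100% = 60 µM reference IDE inhibitor Ii1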
CaV13 ICDI inh: Primary screen for inhibitors of IQ motif and Ca2+-dependent inactivation inhibitor domain binding in CACNA1D, Förster resonance energy transfer in living cells, … | HEK cells, CFP/YFP FRET ICDI-IQ, plate reader, 10 min; percent FRET-ratio fall versus neutral wells | inhibition, % at 12.3 µM | actives 0.098% (n = 340,000) | AID 743397;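 active = mean replicate inhibition of at least 30% and at least 1% of replicates passing that level; inconclusive = only one of the two criteria is met; inactive = neither criterion is met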;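 note: 0% = median of the neutral control wells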
PfM18AAP inh-1: blocks P. falciparum M18 aspartyl aminopeptidase | actives 1.2% (n = 290,000) | inhibition, % at 7.35 µM | recombinant PfM18AAP, H-Glu-NHMec fluorogenic cleavage;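 active = inhibition above the campaign mean inhibition over all tested compounds plus 3 SD, cut at about 28% in these data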;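 note: 0% = plate median of test compound wells and 100% = 2 mM ZnCl2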
IDE cell activ: boosts human insulin-degrading enzyme activity in HEK cells. AID 493087. actives 0.073% (n = 340,000). activation, % at 5.96 µM. FAbeta-B cleavage, fluorescence polarization; 0% vehicle, 100% cell-free pure enzyme wells;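 active = activation above the mean of all tested compounds plus 3 SD, set per screening campaign, cut at about 17% in these data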
PfM18AAP inh-2: confirmation of Plasmodium falciparum M18 aspartyl aminopeptidase inhibitors; inhibition, % at 7.35 µM; actives 28% (n = 2,400); shares compounds with PfM18AAP inh-1; recombinant PfM18AAP, H-Glu-NHMec fluorogenic cleavage;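 active = mean inhibition over replicate wells above the hit cutoff set for the earlier primary screen, cut at about 29% in these data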;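 note: 0% = median of test compound wells and 100% = 2 mM ZnCl2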
CTSL1 counter: Cathepsin L (human) inhibition, confirmation | shares compounds with PfM18AAP inh-1 | purified cathepsin L1, Z-Leu-Arg-MCA fluorescence | inhibition, % at 5.96 µM | 2,400 tested, under 10 active | AID 2178;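 active = average inhibition across replicates above the hit cutoff set in the earlier primary screen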;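 note: 0% = median of test compound wells and 100% = Z-Phe-Ala-diazomethylketone 1 µM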
Target sequence (P07711 whole entry, looked up): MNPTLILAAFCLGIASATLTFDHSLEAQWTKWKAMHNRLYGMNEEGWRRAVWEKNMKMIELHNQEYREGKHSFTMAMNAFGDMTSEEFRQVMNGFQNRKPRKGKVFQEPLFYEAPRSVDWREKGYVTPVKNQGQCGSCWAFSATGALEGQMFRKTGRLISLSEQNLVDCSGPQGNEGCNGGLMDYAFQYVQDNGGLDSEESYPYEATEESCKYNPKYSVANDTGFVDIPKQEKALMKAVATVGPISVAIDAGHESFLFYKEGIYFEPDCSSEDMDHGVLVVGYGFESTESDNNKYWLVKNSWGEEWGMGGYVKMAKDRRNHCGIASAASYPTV
Active calls of the source: *; ? = inconclusive; · = not tested or not shown.

SMILES | ALR H2O2 inh | PolyA inh | IDE inh | CaV13 ICDI inh | PfM18AAP inh-1 | IDE cell activ | PfM18AAP inh-2 | CTSL1 counter
O=C(/C=C1\SC(=O)NC1=O)Nc1ccc(F)cc1 | 97* | 4 | 0 | -6 | 36* | 1 | -56 | 7
C[C@H](NC(=O)[C@@H]1CCC(=O)N1Cc1ccco1)c1ccccc1 | 6 | 10 | 5 | -17 | 0 | -3 | · | ·
Cc1nc(N)sc1-c1csc(N(C)c2ccc(O)cc2)n1 | 61 | -13 | -2 | -7 | 33* | 5 | -25 | 0
O=C(Nc1ccc(N2CCOCC2)c(Cl)c1)c1ccc2c(c1)OCCO2 | -4 | 7 | 6 | -4 | 1 | 4 | · | ·
COCc1ccc(C(=O)NC2CCSc3ccccc32)cc1 (stereo not drawn) | -3 | 13 | 4 | -2 | 1 | 1 | · | ·
CCOC(=O)C1=C(O)/C(=C\c2ccc(O)c(OCC)c2)N=C1C | 95* | ? | 1 | -4 | 40* | 0 | -41 | 2
COc1ccc(C(=O)NNC2=CC(=O)CC(C)(C)C2)cc1 | 24 | 9 | 4 | -5 | 47* | 6 | 27 | -1
COc1ccc(-c2cc(C#N)nc(NN)n2)cc1 | 0 | -6 | -1 | -3 | 36* | 1 | 36* | 6
O=C(CCn1c(=O)oc2ccccc21)Nc1cccc([N+](=O)[O-])c1 | -5 | -8 | 3 | -6 | -1 | 4 | · | ·
Cc1c(N=C2NN=C(c3c[nH]c4ccccc34)CS2)c(=O)n(-c2ccccc2)n1C | · | -13 | 1 | -6 | 10 | 2 | · | ·
O=c1c(-n2cncn2)c[nH]n1-c1cccc(Cl)n1 | 19 | -2 | 2 | 1 | 67* | -1 | -14 | -7
Nc1ccc2nc(SCC(=O)c3ccccc3)sc2c1 | 41 | -3 | 1 | -2 | 7 | -1 | · | ·
Cc1cc(C)cc(C(=O)n2cnnc2N)c1 | 8 | 6 | -4 | 0 | 48* | 4 | 59* | 5
COc1cc(OC)cc(C(=O)Nn2cnnc2)c1 | -6 | 5 | 6 | -5 | 36* | 4 | 30* | 3
S=C1NC(c2ccccc2)N2C(=S)NC(c3ccccc3)N12 (stereo not drawn) | 98* | 17 | 1 | -3 | 38* | -1 | -42 | -1
S=c1nc(C23CC4CC(CC(C4)C2)C3)[nH][nH]1 | 7 | -5 | 4 | -2 | 36* | 4 | 17 | 3
CCN(CC)S(=O)(=O)c1ccc(Cl)c(NC(=O)COC(=O)c2nc3nc(C)cc(C)n3n2)c1 | -6 | · | 6 | -2 | · | 3 | · | ·
O=C(NCc1ccccc1Cl)C1(S(=O)(=O)c2ccc(Cl)cc2)CC1 | · | -5 | 0 | -1 | -4 | 1 | · | ·
CCN1CCN(c2ccc(NC(=O)c3cc(S(=O)(=O)N4CCCC4)ccc3Cl)cc2)CC1 | -6 | · | 0 | -2 | · | 5 | · | ·
O=C(NC1=NCCS1)c1cc(-c2ccc(-c3ccccc3)cc2)nc2ccccc12 | -10 | -12 | -5 | -13 | 1 | 5 | · | ·
COC(=O)c1cc(Br)c(=O)n(Cc2ccc(OC)c(OC)c2)c1 | -18 | 4 | -4 | -7 | -2 | 6 | · | ·
Cc1ccc(NC(=O)CSc2ncn[nH]2)cc1 | -3 | 2 | 2 | -4 | 32* | 7 | 11 | 0
CC1(C)COCN1C(=O)c1ccc(C#N)cc1 | 0 | -1 | 2 | -18 | 3 | 2 | · | ·
CC(=O)Nc1cccc2c1C(=O)N(c1ccccc1OC(C)=O)C2=O | · | 3 | 5 | -5 | 13 | 3 | · | ·
CC(C)(C)c1ccc(OCc2ccc(C(=O)N/N=C/c3ccc(O)c(O)c3)cc2)cc1 | · | 1 | -3 | -19 | 36* | 6 | -5 | -6
SMILES | ALR H2O2 inh | PolyA inh | IDE inh | CaV13 ICDI inh | PfM18AAP inh-1 | IDE cell activ | PfM18AAP inh-2 | CTSL1 counter
Fc1ccc2nc(C(F)(F)F)cc(N3CCOCC3)c2c1 | -4 | 1 | · | -22 | -1 | 2 | · | ·
Cc1cn([C@H]2C[C@H](O)[C@@H](CNS(=O)(=O)c3ccc(NS(=O)(=O)N(C)C)cc3)O2)c(=O)[nH]c1=O | · | · | · | -7 | · | · | · | ·
COc1cccc(/C=C2\SC(=O)N(CCC(=O)N3CCC(C(=O)O)CC3)C2=O)c1 | -4 | 3 | 1 | -4 | 35* | 4 | -38 | 3
O=C(Nc1ccc(Cl)c(Cl)c1)Nn1cnnc1 | -6 | -15 | · | -5 | 76* | 1 | 71* | -1
Cc1ccc(OC(C)C(=O)N=Nc2c(O)[nH]c3ccc([N+](=O)[O-])cc23)cc1 (stereo not drawn) | -2 | -19 | 2 | -4 | 5 | -2 | · | ·
Cc1ccc(S(=O)(=O)N2CCN(CC(=O)N/N=C\c3ccc(O)c(O)c3)CC2)cc1 | 99* | 1 | 1 | -5 | 48* | 4 | 40* | -2
O=S(=O)(c1cccc2ccccc12)N1CCC2CC1c1cc(-c3ccc4c(c3)OCO4)ccc12 (stereo not drawn) | · | · | · | -6 | · | · | · | ·
COC(=O)CSc1nc(Cc2ccccc2)nc2ccccc12 | ? | -26 | 3 | 3 | 5 | 2 | · | ·
O=C(c1ccccc1)N1CCN(CC(O)COCC2CC=CCC2)CC1 (stereo not drawn) | -13 | -2 | 9 | -8 | -11 | 0 | · | ·
O=C(COc1ccccc1C(=O)N/N=C\c1ccc(O)c(O)c1)N/N=C/c1ccc(O)c(O)c1 | 99* | 11 | 2 | · | 76* | 6 | 74* | 0
CCOc1ccc(C(=O)NNC2CC(=O)N(CCc3ccccc3)C2=O)cc1OC (stereo not drawn) | -4 | 13 | -1 | -13 | 3 | 0 | · | ·
N#CCC(=O)Nc1ccc(C(=O)OCC(=O)c2ccc3c(c2)OCCO3)cc1 | 63 | 0 | 2 | -15 | -12 | 3 | · | ·
COc1ccc2cc(CN(Cc3ccco3)Cc3nnnn3C3CCCCC3)c(=O)[nH]c2c1 | 0 | 14 | 1 | · | 35* | 0 | -37 | -4
S=c1[nH]nc(Cc2n[nH]c(=S)n2-c2ccccc2)n1-c1ccccc1 | 93* | -5 | 3 | -3 | 35* | 2 | 2 | 3
COc1ccc(C(=O)Nc2cc(C)nn2-c2cccc(F)c2)cc1 | 1 | 18 | 9 | -10 | -2 | 0 | · | ·
CCOc1ccc(NC(=O)CSc2ncn[nH]2)cc1 | -8 | 15 | 4 | -7 | 5 | 2 | · | ·
N#CCC(=O)N/N=C1\CCCCC1C1CCCCC1 (stereo not drawn) | 6 | -7 | 1 | -7 | 44* | 6 | -29 | -6
O=C(NNc1ccc([N+](=O)[O-])cc1)c1ccccc1Cl | -28 | -13 | -3 | -5 | 50* | 2 | 21 | 0
